Measurements as given in PubChem BioAssay (EPA / NIEHS).
Values joined by “and” are separate entries in the source; they are usually repeats but may differ in a detail not shown here. Identical values can stand only once. Results filed as inconclusive are left out. Active and inactive are the calls of the source. Rule for the calls: active = hit-call score of the fitted dose curve at least 0.9, where 1 is the maximum; inconclusive = response in the unintended direction; inactive = score below 0.9.

Each molecule was assayed against Cytochrome P450 2C19 (Homo sapiens) (UniProt P33261) (assay: NVS_ADME_hCYP2C19: NovaScreen (NVS) CYP450-related Enzyme Activity (ADME) Assay for human CYP2C19 (AID 2283113);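 for AC50: potency for inhibition seen as loss of fluorescent signal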).
Method in brief: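 Recombinant insect-cell-expressed enzyme, fluorescent substrate, 1 h after chemical addition, fluorescence intensity. Baseline = acetonitrile vehicle; activity scored as signal loss. Primary HTS single concentration 10 uM, duplicate; actives retested in concentration series.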

Q: Which AC50 does the source give for `O=[N+]([O-])c1ccc(Nc2ccccc2)cc1` here?
A: 5 µM (active)

Q: With `Cc1cc(C(C)(C)c2ccc(O)c(C)c2)ccc1O` as the molecule, how does the AC50 read?
A: 1.04 µM (active)

Q: With `CNC(=O)CSP(=O)(OC)OC` as the molecule, how does the AC50 read?
A: 2.11 µM (active)

Q: `CCOC(=O)C(SP(=S)(OC)OC)c1ccccc1` (stereo unspecified) was tested. Which AC50 did it give?
A: 5 µM (active)

Q: For `CCOP(=O)(OCC)OC(=CCl)c1ccc(Cl)cc1Cl`, which AC50 is on record?
A: 1.45 µM (active)

Q: `CCOC(=O)CCN(SN(C)C(=O)Oc1cccc2c1OC(C)(C)C2)C(C)C` was tested. Which AC50 did it give?
A: 3.01 µM (active)

Q: How did the AC50 turn out when `CC(C=O)Cc1ccc2c(c1)OCO2` (stereo unspecified) was run?
A: 5 µM (active)

Q: With `OC(Cc1ccccc1Cl)(Cn1[nH]cnc1=S)C1(Cl)CC1` (stereo unspecified) as the molecule, how does the AC50 read?
A: 0.689 µM (active)

Q: Which AC50 does the source give for `CC1(C)[C@H](C(=O)O[C@H](C#N)c2cccc(Oc3ccccc3)c2)[C@@H]1/C=C(\Cl)C(F)(F)F` here?
A: 848 nM (active) and 3.32 µM (active)

Q: With `CN(C)C(=S)S` as the molecule, how does the outcome read?
A: inactive

Q: For `[Cl][Sn]([c]1ccccc1)([c]1ccccc1)[c]1ccccc1`, which AC50 is on record?
A: 1.25 µM (active)
